Bioassay records: PubChem BioAssay, NMMLSC
QS inhibitor – inhibitors of bacterial quorum sensing in S. aureus; 24,000 compounds, 0.3% hits; AID 527; inhibition, % at 2 µM; S. aureus RN6390 RNAIII-GFP reporter, AIP-induced, flow cytometry 3 h;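 active = share of bacteria positive for the green fluorescent reporter and its mean brightness both inhibited by 50% or more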
LNCaP diff act – promotes differentiation of LNCaP prostate cells; flow cytometry side scatter, 4 d; side scatter shift, % at 10 µM; 24,000 compounds, 0.56% hits; AID 795;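 active = side scatter shift above 30%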;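 note: androgen-responsive LNCaP prostate cancer cells in charcoal-stripped serum medium; higher shift means more granular cells and more differentiation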
Large screens that a line does not name were inactive. An excerpt weighted towards active compounds, which were near 0.91% of everything screened.

CCOC(=O)C1=C(C)NC(=O)C(C#N)C1c1ccco1 (stereo not given)	none
CC1CCN(C(C(=O)Nc2ccc3c(c2)OCO3)c2ccccc2)CC1 (stereo not given)	none
O=C(Nc1ccc2c(c1)OCO2)C(c1ccccc1)N1CCCCC1 (stereo not given)	none
CC1CCCN(C(C(=O)Nc2ccc3c(c2)OCCO3)c2ccccc2)C1 (stereo not given)	QS inhibitor 99
CC1CCCCN1CCNC(=O)c1ccc2c(=O)n(CCc3ccccc3)c(=O)[nH]c2c1 (stereo not given)	LNCaP diff act 48
CC1CCCN(C(C(=O)Nc2ccc3c(c2)OCO3)c2ccccc2)C1 (stereo not given)	QS inhibitor 99
O=C(NC1CCCCC1)C1CCN(S(=O)(=O)N2CCOCC2)CC1	none
O=C(CCCn1c(=S)[nH]c2cc3c(cc2c1=O)OCO3)N1CCc2ccccc2C1	QS inhibitor 66
CCN(CC)S(=O)(=O)c1ccc2c(c1)nc(SCC(=O)NC1CC1)n2-c1ccccc1OC	none
CC(C)N1CCC2(CC1)N=C(c1ccc3c(c1)OCO3)CC(c1cc(Cl)ccc1O)N2 (stereo not given)	LNCaP diff act 34
O=C(CCCn1c(=S)[nH]c2cc3c(cc2c1=O)OCO3)N1CCN(c2ccccc2)CC1	none
CC1CCN(CCNC(=O)c2ccc3c(=O)n(CCc4ccccc4)c(=O)[nH]c3c2)CC1	none
CC1CCN(S(=O)(=O)c2ccc(S(=O)(=O)NCC(=O)C(C)(C)C)cc2)CC1	none
C=CCN(C(=O)CNS(=O)(=O)c1ccccc1)C(C(=O)NCCOC)c1ccncc1 (stereo not given)	none
OCCN1CCN(c2ncnc3ccc(Br)cc23)CC1	none
CCN(CC)CCCNc1oc(-c2cccc(Cl)c2)nc1C#N	LNCaP diff act 32
CC(C)Cc1nc2oc3c(N4CCN(CCO)CC4)ncnc3c2c2c1CCCC2	LNCaP diff act 32
O=C1CSC(=Nc2ccccc2)N1	none (no result: LNCaP diff act)
O=C1CS/C(=N\C(=O)N2c3ccccc3Sc3ccccc32)N1	QS inhibitor 87
COc1ccc(-c2nc(C#N)c(NCCN(C)C)o2)cc1	none
CC(=O)c1c(C)nc(-c2ccc3c(c2)OCO3)n1O	none
